# According to ChEMBL document CHEMBL3988442, “University of Dundee, Small-Polar-MMV Screening Library” (2021):
# Among all 48,000 compounds or so, about 13,000 (27%) showed an effect of 50% or more. This is one part of the list.
# Tested on: Wolbachia pipientis
# Experiment: Anti-Wolbachia Cell-Based Screen
# Assay type: functional
# Parameters: scale not given: in the data most compounds retested in dose-response had high values
# Conditions: 5 µM
row,SMILES,Percent Effect
1,Cc1nc(CN2CCCC(NCc3ccsc3)C2)no1 (stereo not drawn),1.864%
2,COc1ccccc1CN1C[C@@H](F)[C@@H](OCc2nc3cnccc3[nH]2)C1,-3.752%
3,Cc1nnsc1CN1CCCC1c1nc(-c2ccccc2)no1 (stereo not drawn),16.39%
4,COc1c(C2CCCN2Cc2csc(C(C)C)n2)c(C)nn1C (stereo not drawn),4.743%
5,O=C(O)C(F)(F)F.O=C(c1cccnc1)N1CCC2(CCN(C(=O)c3ccco3)CC2)C1,98.34%
6,CCn1c(C)nnc1SCCNC(=O)c1cccc2ccnn12,-3.845%
7,O=C(O)C(F)(F)F.O=C1NC2(CCN(C(=O)c3ccccc3)CC2)CC1c1cccnc1 (stereo not drawn),-9.682%
8,O=C(NCCC1=CCCCC1)c1cc(-c2ccc(O)cc2)n[nH]1,12.27%
9,O=C(NCC(O)(c1cccs1)C1CC1)NC1CCCCC1 (stereo not drawn),9.559%
10,CCc1nc(CNC2CCN(c3ccc(OC)cc3)CC2)cs1,-5.711%
11,CCCN1CC2(CCN(c3ccc(C(C)=O)cn3)CC2)CC1C(=O)O (stereo not drawn),10.16%
12,O=C(NCC1CC(=O)N(CCc2ccccc2)C1)c1ccc[nH]1 (stereo not drawn),-4.58%
13,Cn1nc(CN2CCCC2)c2c1CN(C(=O)Nc1cccc(F)c1)CC2.O=C(O)C(F)(F)F,-17.26%
14,O=C(NCCn1ccnc1)c1ccn(-c2cccc(F)c2)n1,3.245%
15,CC(=O)NCC(=O)N1Cc2nccn2CC(CN2CCCC2=O)C1 (stereo not drawn),14.08%
16,CCc1noc(C(C)N2CCN(CC(=O)N3CCOCC3)CC2)n1 (stereo not drawn),97.96%
17,CCN(C1CCN(c2cccc(F)c2C(C)=O)CC1)S(C)(=O)=O,-1.557%
18,Cc1cc(NCC2(O)CCOCC2)nc2ccccc12,15.38%
19,O=C(NCCc1ccccn1)[C@@H]1CC[C@@H]2[C@@H](CCN2Cc2ccoc2)O1.O=C(O)C(F)(F)F.O=C(O)C(F)(F)F,100.1%
20,O=C(Cc1cccs1)N1CC(c2nc(-c3cnccn3)no2)C1,16.37%
21,Cn1ccnc1C(=O)N1CCC2(CCN2CC2CC2)C1.O=C(O)C(F)(F)F (stereo not drawn),-29.26%
22,CN(C)CCO[C@H]1C[C@@H](O)C12CCN(c1nccc3ccccc13)CC2,-5.816%
23,Cn1cc(CN2CCOC[C@H]2c2nc(C(C)(C)C)co2)c2ccccc21,-4.393%

row,SMILES,Percent Effect
1,CN(C)C(=O)c1cccc(CCNS(C)(=O)=O)c1,-0.05313%
2,CN(CCN1CCOCC1)C(=O)C1(c2ccc(F)cc2F)CCC1,9.471%
3,CC(=O)c1cc2ncc(C(=O)NC3CC3)cc2[nH]1,127.3%
4,Cc1cnn(CC2CCCN2C(=O)c2ccc(F)c(F)c2)c1 (stereo not drawn),123.6%
5,O=C(O)[C@H]1CCCN1CCOc1cccc(Cl)c1,-3.257%
6,CCN(CC)S(=O)(=O)c1ccc(OC)c(NC(=O)CSC)c1,-7.74%
7,CCN1CC(CN(C)Cc2nc(-c3cccc(C)c3)oc2C)CC1=O (stereo not drawn),105.1%
8,O=C(NCC1CCSCC1)N(CCCO)C1CCc2ccccc21 (stereo not drawn),6.335%
9,Fc1ccc(OCC2CCCO2)c(NCc2cn3cccnc3n2)c1 (stereo not drawn),-2.31%
10,Cn1ccc(-c2cc(C(=O)N3CCCCC3)c3ccccn23)n1,111.2%
11,COCCn1ccc(NC(=O)Nc2ccc(C)cc2)n1,3.618%
12,CS(=O)(=O)NCCNC(=O)C1(c2ccc(F)cc2)CC1,10.89%
13,CCCN(Cc1ccccc1C)C(CC)CO (stereo not drawn),3.002%
14,CCc1ccc(C(=O)NCc2cccc(S(=O)(=O)NC)c2)o1,104.9%
15,CNS(=O)(=O)CCn1cc(-c2cc3c(cc2OC)CCC3)nn1,-24.83%
16,CCOc1ccc(C(=O)CCC(=O)NCc2csc(N)n2)cc1C,5.175%
17,CSc1ccc(CNC(=O)C2CC(=O)N(C(C)(C)C)C2)cc1 (stereo not drawn),13.09%
18,O=C(Cn1cc(-c2ccccc2)ncc1=O)Nc1nnc[nH]1,-2.785%
19,O=C(NC[C@H]1C[C@@H]2CN(C(=O)c3ccno3)C[C@@H]2O1)C1CCC1,2.338%
20,CN(C)c1ccnc(C2CCCN2)n1.Cl (stereo not drawn),126.4%
21,CN(CC(=O)NC1CC1)S(=O)(=O)c1ccc(F)cc1Cl,-5.607%
22,COCCN(CCOC)S(=O)(=O)N(C)Cc1ccncc1,7.861%
23,CCCc1cc(NCc2cc(C)on2)n2nccc2n1,18.67%

row,SMILES,Percent Effect
1,Cc1cc(C(=O)NC2CCc3c(ccc(=O)n3CC3CC3)C2)no1 (stereo not drawn),117.2%
2,COCCOCC(=O)Nc1ccc(C)cc1Cl,120.1%
3,O=C1NC(c2ccccc2)=N[C@@]12CC[C@@H]1CN(CC3CCOCC3)C[C@@H]12,10.45%
4,Cc1noc(C)c1CN1CCC2(CC1)CC(Oc1cccnc1)CO2.O=C(O)C(F)(F)F (stereo not drawn),0.1924%
5,CCn1c(CN2CCOC(Cn3cncn3)C2)nc2c(F)cccc21 (stereo not drawn),-6.661%
6,CC(C#N)(NC(=O)Cn1cc(I)cn1)C1CC1 (stereo not drawn),6.618%
7,O=C(O)C(F)(F)F.O=C(c1ccco1)N1CCc2ncnc(Oc3cccnc3)c2CC1,1.407%
8,c1coc(-c2noc(CN3CCCC(Cn4cncn4)C3)n2)c1 (stereo not drawn),-0.1927%
9,Cc1ncoc1C(=O)N1C[C@@H]2CN(CC3CC3)CCO[C@@H]2C1,-7.815%
10,O=C(O)C(F)(F)F.O=C(O)C(F)(F)F.O=C(O)C(F)(F)F.c1cncc(CN2CC[C@@H]3[C@@H]2CCN3Cc2ccc3c(c2)OCO3)c1,-20.95%
11,CC(C)CN1C(=O)c2ccc(C(=O)NCCc3c[nH]cn3)cc2C1=O,4.031%
12,O=C(O)C(F)(F)F.O=C(O)C(F)(F)F.O=C(O)C(F)(F)F.c1cncc(OCc2n[nH]c3c2CN(Cc2cccs2)C3)c1,-32.3%
13,O=C1CCC2(CCCN(C(=O)c3ccco3)CC2)N1 (stereo not drawn),-12.15%
14,Cc1nn(-c2ccccc2Cl)c(C)c1CCC(=O)NCCS(C)(=O)=O,98.33%
15,CCc1nc(C)sc1CNC1CCN(Cc2ccccc2)C1 (stereo not drawn),-80.76%
16,CSc1ccc(S(=O)(=O)NC2CNC(=O)C2)cc1 (stereo not drawn),-0.4933%
17,O=C(CN1CCS(=O)(=O)CC1)NC1CCOc2ccccc21 (stereo not drawn),5.265%
18,CCCNC(=O)COc1cc(C)c2c(C)nn(-c3ccc(C)cc3)c2n1,109.7%
19,COc1ccc(CNC(Cc2ccsc2)c2ccc(C)cn2)cc1OC.Cl (stereo not drawn),112.1%
20,CC(C)n1nc(CN2CCCC2)c2c1CN(CC1CC1)CC2.O=C(O)C(F)(F)F.O=C(O)C(F)(F)F,114.1%
21,CCn1c2c(ccc1=O)CC(NCc1cnn(C)c1)CC2 (stereo not drawn),111.7%
22,O=C(CC(F)(F)F)N1C[C@H]2CN(CC3CC3)C(=O)[C@H]2C1,-26.88%
